The list is not random: actives were taken first. Their share in the collection is about 7.6%.
HEK293 cAMP ctrl: counter-screen for TSHR agonists: cAMP increase in parental HEK293 | parental HEK293 CNG cAMP sensor, membrane potential fluorescence | Potency, µM (top dose mostly 57.1 µM), for the others: at the top dose activation, actives largely listed as activators | 2.5% of 73,000 active | AID 938; further: % of control where 0% means no effect; nearly all actives have a fitted effect of over 55% in size
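Counterscreen for endogenous-receptor signalling: CNG-channel HEK 293 cells report cAMP rise by membrane depolarization. After 60 min dye equilibration with 100 uM RO 20-1724, compounds incubated 30 min before bottom-read fluorescence at 590 nm.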
CRE Fsk mod: alters forskolin-stimulated CRE reporter signaling in CHO cells. 2.5% of 71,000 active. AID 662. Potency, µM (series often up to 38.2 µM), without a hit: top-dose activity change, negative = inhibition, most hits filed as activators. CHO CRE-bla reporter (cAMP response element driving beta-lactamase), forskolin EC10, beta-lactamase ratio; active means well fitted activation curve with a large enough effect in the signal ratio, with a control signal flat, not every such curve was filed as active; inconclusive means small, poorly fitted or top-dose-only effect, or effect the other way, or a change in a side signal; the % refers to the signal ratio; further: % of control where 0% means no effect
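Cells were plated overnight at 37 °C, exposed to compound titrations plus EC10 NKH 477 for 3 h, then given CCF4 dye for 2 h at room temperature. Blue/green (460/530 nm) ratio was converted to %Activity and AC50 values calculated.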
TSHR agonist: TSH receptor (human) agonism; P16473; HEK293-CNG-TSHR cells (CNG channel as cAMP sensor), membrane potential dye, cAMP; Potency, µM (doses to about 57.1 µM), for the others: at the top dose activation, most hits filed as activators; 0.48% of 73,000 active; active means well fitted activation curve with a large enough effect in the main read-out, with a control signal flat, not every such curve was filed as active; inconclusive means small, poorly fitted or top-dose-only effect, or a change in a side signal; inactive means no such curve, though single readings can be large or run the other way; % of control where 0% means no effect;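 further: the control signal comes from parental cells without the receptor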
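HEK 293 cells stably expressing TSHR and a modified CNG channel, with CNG-only parental cells as counterscreen, were preloaded 60 min at room temperature with membrane potential dye containing 100 uM RO 20-1724. Compound exposure was 30 min, and depolarization was read as fluorescence at 590 nm.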
ERK AVP block: inhibitors of vasopressin-stimulated ERK signaling pathway. HEK293-V1b, vasopressin-stimulated pERK AlphaScreen. Potency, µM (top dose mostly 57.5 µM), inactives show at the highest dose activity, negative = inhibition, most hits filed as inhibitors. 0.99% of 72,000 active. AID 995; further: on the % scale 0 is the no-effect control and ±100 the full control effect; nearly all actives have a fitted effect of over 55% in size
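Phosphorylated ERK1/2 detected via AlphaScreen bead proximity in lysates of V1b-expressing HEK293 cells given 25 nM vasopressin for 5 min after 30 min compound exposure (37 °C). AC50 from Hill equation; basal DMSO 0%, vasopressin 100%.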
Tau filament bind: binds recombinant human tau filaments; AID 596; 2% of 71,000 active; recombinant tau filaments, thioflavin S fluorescence, 15 h; filaments grown with octadecylsulfate alongside compound; Potency, µM (doses to about 57.1 µM), for the others: top-dose activity change, negative = inhibition;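 further: on the % scale 0 is the no-effect control and ±100 the full control effect; actives lower thioflavin S fluorescence by blocking filaments or displacing dye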
Target sequence (P10636 whole entry, looked up): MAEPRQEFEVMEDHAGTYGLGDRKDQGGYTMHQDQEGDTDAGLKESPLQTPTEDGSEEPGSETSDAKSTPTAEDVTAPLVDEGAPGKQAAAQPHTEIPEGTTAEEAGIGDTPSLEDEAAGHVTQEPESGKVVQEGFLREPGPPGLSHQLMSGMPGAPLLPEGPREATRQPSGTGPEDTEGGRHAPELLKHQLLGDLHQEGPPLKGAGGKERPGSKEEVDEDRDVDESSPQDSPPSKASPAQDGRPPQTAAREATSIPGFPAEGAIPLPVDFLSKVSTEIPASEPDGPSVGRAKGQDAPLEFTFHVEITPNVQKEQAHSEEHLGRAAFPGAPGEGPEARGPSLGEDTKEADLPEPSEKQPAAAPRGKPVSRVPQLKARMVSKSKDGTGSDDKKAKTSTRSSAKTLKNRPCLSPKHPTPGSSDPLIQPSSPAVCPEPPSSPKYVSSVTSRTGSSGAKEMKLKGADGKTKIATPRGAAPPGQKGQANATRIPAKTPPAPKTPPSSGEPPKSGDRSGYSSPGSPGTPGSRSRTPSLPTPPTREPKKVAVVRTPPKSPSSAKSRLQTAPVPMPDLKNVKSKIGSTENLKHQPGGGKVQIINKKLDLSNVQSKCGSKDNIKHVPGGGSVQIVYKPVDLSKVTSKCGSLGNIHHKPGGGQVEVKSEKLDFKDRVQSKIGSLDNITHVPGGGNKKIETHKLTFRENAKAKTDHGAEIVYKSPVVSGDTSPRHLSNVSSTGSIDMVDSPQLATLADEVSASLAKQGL
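Tau 2 uM in ThS buffer dispensed; compound added; 60 uM ODS added (finals 1 uM tau, 30 uM ODS); 15 h 37 C; fluor ex450/em510.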
Active calls of the source: *; i = inactive; ? = inconclusive; . = not tested or not shown; ! = a repeat was not active; [ ] = another dose, or the depositor's remark. Unless noted, the call rests on the fitted dose curve; in most records, active means well fitted curve in the direction sought with a large enough effect; inconclusive means small, poorly fitted or top-dose-only effect, or another doubt; inactive means no such curve, though single readings can be large; an effect the other way counts as inactive or inconclusive. Potency means the concentration at half of the fitted maximal effect.

SMILES	HEK293 cAMP ctrl	CRE Fsk mod	TSHR agonist	ERK AVP block	Tau filament bind
CC(=O)Nc1nc2ncc(C=O)nc2c(=O)[nH]1	8%[11.4 µM]	?	12%[11.4 µM]	-21%[11.5 µM]	7%[11.4 µM]
CCOC(=O)c1c(-c2ccc(C)o2)csc1NC(=O)CSc1nnc(C)s1	32µM*	?	?	10%	17%
COc1ccccc1C[C@@H](Cc1nc2ccccc2[nH]1)c1nc2ccccc2[nH]1	29%	-10%	.	.	44%
CCc1nc2oc3ccccc3c(=O)c2c(=O)n1CCOC	0%	13%	5%	1%	-15%
CS(=O)(=O)N(CC(N)=O)Cc1ccc(Cl)cc1	10%	9%	2%	-4%	-1%
COc1ccc2c(=O)c(C(=O)NCCc3ccc(OC)c(OC)c3)c[nH]c2c1	-9%	13µM*	15%	-16%	-6%
COC(=O)c1cn(NC(=O)c2ccncc2)c(=O)c2ccccc12	7%	-2%	1%	19%	2%
COc1ccc(Nc2ncccc2C(=O)Nc2ccccc2)cc1	-26%	-10%	-7%[11.4 µM]	?	20µM*
Cc1ccc(-c2nc3ncccn3c2Nc2ccc3c(c2)OCO3)o1	-24%	?	-37%	?	13µM*
COc1ccc(C2=NOC(C(=O)N3CCCc4ccccc43)C2)cc1 (stereo not given)	29%	-19%	8%	0%	8%
Oc1ccccc1C(=S)N1CCCCCC1	-6%	-12%	-4%	-10%	25µM*
CCCCCn1c(N(C)Cc2ccccc2)nc2c1c(=O)[nH]c(=O)n2C	?	10µM*	?	.	25%
COc1ccccc1CNc1ncnc2ccc(-c3cccc(C#N)c3)cc12	?	?	?	?	i
O=C1[C@H]2[C@H]3[C@H](O)[C@H](O)C/C(=N/OCc4ccccc4)[C@@H]3CC[C@@H]2C(=O)N1Cc1ccccc1	2%[11.4 µM]	.	-6%[11.4 µM]	0%[11.5 µM]	.
Brc1ccc(-c2nn3c(-c4ccco4)nnc3s2)o1	6%	?	3%	-22%	-8%
CCC(=O)OCC(=O)[C@@]1(OC(=O)CC)[C@H](C)C[C@@H]2[C@H]3CCC4=CC(=O)C=C[C@]4(C)[C@]3(Cl)[C@@H](O)C[C@@]21C	18%[25.6 µM]	-7%[17.1 µM]	24%[25.6 µM]	3%[25.7 µM]	2%[25.6 µM]
N#Cc1cc2c(=O)n3ccccc3nc2n(CCN2CCOCC2)c1=O	-7%	?	-4%	-18%	12%
Cc1cccn2c(=O)c3cc(C#N)c(=O)n(Cc4cccnc4)c3nc12	-1%	6.3µM*	-6%	-18%	62%
Cc1ccccc1OCC(=O)Nc1ccccc1N1CCCCC1	?	?	?	42%	9%
Cc1nn(C)c(C)c1CNC(=O)c1cc2n(n1)C(C(F)(F)F)CC(c1cccs1)N2 (stereo not given)	18%	4%	11%	32µM*	-8%
Cc1cc(C)c(S(=O)(=O)Nc2ccc(O)cc2)c(C)c1	?	0%	?	0%	-4%
CC(=O)N1[C@H](C)C=C[C@]1(Cc1ccccc1)C(=O)NCc1ccc(C)o1	11%	?	3%	51%	23%
CC(=O)SC1CC2=CC(=O)CC[C@@]2(C)C2CC[C@@]3(C)[C@@H](CC[C@@]34CCC(=O)O4)C12 (stereo not given in full)	.	.	.	10%	.
Nc1nc(OCC(F)(F)F)cc(Oc2ccccc2F)n1	11%[11.4 µM]	?	8%[11.4 µM]	-9%	-10%[11.4 µM]
O=C(CSc1nc(-c2cccs2)cc(C(F)(F)F)n1)NCc1ccco1	?	14%	?	4%	-15%
SMILES	HEK293 cAMP ctrl	CRE Fsk mod	TSHR agonist	ERK AVP block	Tau filament bind
Cc1n[nH]c(C)c1S(=O)(=O)N1CCCC(C(=O)NC2CCCCC2)C1 (stereo not given)	10µM*	3%	?	-5%	-3%
COC(=O)c1ccc(OC)c(CSc2nnc(COc3cccc(C)c3)o2)c1	?	13%	?	33%	6%
CCC(=O)Oc1ccc2c(C)cc(=O)oc2c1C	-9%	?	-7%	?	20%
Cn1c(=O)c(-c2cc(F)cc(F)c2)nc2cnc(Oc3cccc(Cl)c3)nc21	18%	10µM*	9%	?	10µM*
C/C=C/COC(=O)c1[nH]c2c(c1C)C(=O)CC(c1ccco1)C2 (stereo not given)	?	1.3µM*	?	-11%	85%
CCOc1ccccc1Cn1c(=O)oc2ccc(C)cc21	25µM*	?	?	2%	8%
COc1cccc(Cn2c(=O)c(C)nc3cnc(Nc4cccc(OC)c4)nc32)c1	?	?	?	?	30%
COc1ccccc1OCC(=O)Nc1cccc(-c2nc3ccccc3o2)c1	25µM*	6%	?	-23%	344%
Cc1ccc(-c2cc(C(=O)NC3=NCCS3)c3cc(Br)ccc3n2)o1	0%	?	-6%	-27%	13µM*
COc1ccc(CNC(=O)c2cc3c(=O)n4ccccc4nc3n(Cc3ccco3)c2=N)cc1	-3%	?	-52%	-9%	229%
c1cn2c(NC3CCCC3)c(-c3ccc(N4CCOCC4)cc3)nc2cn1	-5%	?	-7%	.	15%
Oc1c(CN2CCN(c3ccccn3)CC2)cc(Cl)c2cccnc12	6%	?	23%	32µM*	-24%
CC(=O)OC[C@@H]1O[C@@H](O/N=C2/C[C@@H](O)[C@@H](O)[C@@H]3[C@@H]4C(=O)N(C[C@@H]5CCCO5)C(=O)[C@H]4CC[C@@H]23)[C@H](OC(C)=O)[C@H](OC(C)=O)[C@@H]1OC(C)=O	0%[11.4 µM]	.	1%[11.4 µM]	5%[11.5 µM]	.
CN(Cc1ccco1)c1ncnc2ccc(-c3ccc4c(c3)OCO4)cc12	16µM*	?	?	?	1%
C=CCOC(=O)c1[nH]c2c(c1C)C(=O)CC(c1ccco1)C2 (stereo not given)	?	0.5µM*	?	?	80%
Cc1nc2ccccc2c(=O)n1NC(=O)c1c(O)c2ccccc2n(C)c1=O	-7%	1%	-4%	-10%	4%
COc1ccc(-c2nnc(SCC(=O)Nc3ncc(C)s3)n2-c2ccccc2)cc1OC	?	5µM*	?	-30%	68%
Cc1csc2nc(CSc3nncn3-c3ccccc3)c(Br)n12	0%	?	.	-16%	1%
CSc1ccc2c(c1)N(CC[C@H]1CCCCN1C)c1ccccc1S2	-6%[25.6 µM]	-14%[17.1 µM]	-19%[25.6 µM]	.	4µM*!
c1ccc(CC2CCN(C(c3cccs3)c3nnnn3C3CCCC3)CC2)cc1 (stereo not given)	?	11%	?	-1%	-7%
COc1cc(CNc2ccc3[nH]c(=O)[nH]c3c2)cc(Cl)c1OCC(=O)NC(C)(C)C	-10%	19%	-4%	-19%	10µM*
Cc1ccc2nc(NC(=O)CN(C)S(=O)(=O)c3cccc4nsnc34)sc2c1	?	?	?	14%	16µM*
